This note sets out measurements from PubChem BioAssay (EPA / NIEHS).

The source made the active and inactive calls. The calls were made as follows: active = hit-call score of the fitted dose curve at least 0.9, where 1 is the maximum; inactive = score below 0.9.

Read-out in experiment [1]: Tumor necrosis factor receptor superfamily member 6 (Homo sapiens) (UniProt P25445)
Kind of experiment: LTEA_HepaRG_FAS: Life Technologies and Expression Analysis (LTEA) Assay for Fas cell surface death receptor (FAS) using HepaRG (AID 2283447). Conditions: mRNA level, 48 h; actives raise or lower the signal. The procedure, abridged:
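Differentiated human HepaRG cells, pre-cultured 48 h, were exposed in duplicate for 48 h to 8-point half-log concentrations (top 100 uM, 0.5% DMSO) in serum-free induction medium; FAS mRNA measured by qRT-PCR, normalized to ACTB/GAPDH/POLR2A, bidirectional fit versus DMSO.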

Read-out in experiment [2]: Fatty acid synthase (Homo sapiens) (UniProt P49327)
Put plainly: LTEA_HepaRG_FASN: Life Technologies and Expression Analysis (LTEA) Assay for Fatty Acid Synthase (FASN) using HepaRG (AID 2283448). Conditions: mRNA level, 48 h; actives raise or lower the signal. Put shortly:
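Transcript-level assay: HepaRG liver cells are treated for 48 h across an eight-point range topping at 100 uM, and FASN mRNA, normalized to three housekeeping genes, is compared with DMSO controls in both directions.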

Read-out in experiment [3]: Cyclin D2 (CCND2), CCND2 (gene 894)
Kind of experiment: LTEA_HepaRG_CCND2: Life Technologies and Expression Analysis (LTEA) Assay for Cyclin D2 (CCND2) using HepaRG (AID 2283449).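 Also: CCND2 transcript measured by TaqMan qRT-PCR and normalised to three housekeeping genes.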 As to conditions: mRNA level, 48 h; actives raise or lower the signal. The procedure, abridged:
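Differentiated human HepaRG cells were exposed for 48 h in serum-free induction medium to eight half-log concentrations topping at 100 uM (0.5% DMSO vehicle). CCND2 mRNA was quantified by TaqMan qRT-PCR, normalised to ACTB, GAPDH and POLR2A, and fitted bidirectionally against DMSO.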

Read-out in experiment [4]: Cyclin Dependent Kinase Inhibitor 1A (CDKN1A), CDKN1A (gene 1026)
Kind of experiment: LTEA_HepaRG_CDKN1A: Life Technologies and Expression Analysis (LTEA) Assay for Cyclin Dependent Kinase Inhibitor 1A (CDKN1A) using HepaRG (AID 2283450). Conditions: mRNA level, 48 h; actives raise or lower the signal. The procedure, abridged: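 Gain or loss of CDKN1A transcript is scored by bidirectional fitting against 0.5% DMSO vehicle. Human HepaRG cultures receive chemicals for 48 h across an 8-point series peaking at 100 uM; expression comes from qRT-PCR.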

Read-out in experiment [5]: Cyclin D1 (CCND1), CCND1 (gene 595)
Put plainly: LTEA_HepaRG_CCND1: Life Technologies and Expression Analysis (LTEA) Assay for Cyclin D1 (CCND1) using HepaRG (AID 2283451). Conditions: mRNA level, 48 h; actives raise or lower the signal. Put shortly: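 Expression change is measured by qRT-PCR in HepaRG cells after 48 h treatment across eight concentrations topping at 100 uM, with duplicate wells and DMSO (0.5%) serving as baseline for bidirectional fitting.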

Experiment [6] is described as follows: CEETOX_H295R_CORTISOL: CeeTox H295R High-throughput Steroidogenesis Assay for Cortisol (AID 2283438).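 Also: cortisol secreted into medium quantified by LC-MS/MS.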 As to conditions: actives raise or lower the signal. Put shortly: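 Human adrenocortical H295R cells (passage ≤10) received test chemicals for 48 h after forskolin priming. Secreted cortisol was measured by LC-MS/MS.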
Experiment [7] in a line: CEETOX_H295R_DOC: CeeTox H295R High-throughput Steroidogenesis Assay for DOC (AID 2283439). Conditions: actives raise or lower the signal. Put shortly:
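Secreted DOC was quantified from H295R media by HPLC-MS/MS after 48 h chemical exposure following 48 h forskolin (10 uM) prestimulation. Values were fitted in both directions relative to DMSO, the negative control and baseline.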

The nature of experiment [8]: CEETOX_H295R_PROG: CeeTox H295R High-throughput Steroidogenesis Assay for Progesterone (PROG) (AID 2283442).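 As to AC50: human H295R adrenal cells primed with 10 µM forskolin before dosing.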 Conditions: actives raise or lower the signal. The procedure, abridged:
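Measured analyte is progesterone secreted by H295R cells at 48 h of chemical treatment, following 10 uM forskolin priming. Quantitation used HPLC-MS/MS against a 7-point standard curve; cytotoxicity was checked by MTT absorbance.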

The nature of experiment [9]: CEETOX_H295R_ESTRADIOL: CeeTox H295R High-throughput Steroidogenesis Assay for Estradiol (AID 2283440).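 Also: estradiol secreted into medium quantified by LC-MS/MS after dansyl derivatisation.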 As to conditions: actives raise or lower the signal. Put shortly: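 Readout is estradiol in conditioned medium, quantified by reverse-phase HPLC-MS/MS against a 7-point standard curve. Cells: H295R, forskolin-stimulated, then dosed 48 h in 0.1% DMSO; activity fitted in both directions relative to DMSO.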

Experiment [10] in a line: CEETOX_H295R_ESTRONE: CeeTox H295R High-throughput Steroidogenesis Assay for Estrone (AID 2283441).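 Also: estrone secreted into medium measured by LC-MS/MS after dansyl derivatization.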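 As to AC50: human adrenal H295R cells prestimulated with forskolin for two days.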 As to conditions: actives raise or lower the signal. Put shortly:
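H295R cells; 48 h forskolin (10 uM) prestimulation; 48 h compound exposure, 0.1% DMSO final. Medium estrone: MTBE extraction, dansyl derivatization, HPLC-MS/MS. Bidirectional fit vs DMSO.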

Fatty acid synthase (Homo sapiens), sequence (P49327 whole entry, looked up): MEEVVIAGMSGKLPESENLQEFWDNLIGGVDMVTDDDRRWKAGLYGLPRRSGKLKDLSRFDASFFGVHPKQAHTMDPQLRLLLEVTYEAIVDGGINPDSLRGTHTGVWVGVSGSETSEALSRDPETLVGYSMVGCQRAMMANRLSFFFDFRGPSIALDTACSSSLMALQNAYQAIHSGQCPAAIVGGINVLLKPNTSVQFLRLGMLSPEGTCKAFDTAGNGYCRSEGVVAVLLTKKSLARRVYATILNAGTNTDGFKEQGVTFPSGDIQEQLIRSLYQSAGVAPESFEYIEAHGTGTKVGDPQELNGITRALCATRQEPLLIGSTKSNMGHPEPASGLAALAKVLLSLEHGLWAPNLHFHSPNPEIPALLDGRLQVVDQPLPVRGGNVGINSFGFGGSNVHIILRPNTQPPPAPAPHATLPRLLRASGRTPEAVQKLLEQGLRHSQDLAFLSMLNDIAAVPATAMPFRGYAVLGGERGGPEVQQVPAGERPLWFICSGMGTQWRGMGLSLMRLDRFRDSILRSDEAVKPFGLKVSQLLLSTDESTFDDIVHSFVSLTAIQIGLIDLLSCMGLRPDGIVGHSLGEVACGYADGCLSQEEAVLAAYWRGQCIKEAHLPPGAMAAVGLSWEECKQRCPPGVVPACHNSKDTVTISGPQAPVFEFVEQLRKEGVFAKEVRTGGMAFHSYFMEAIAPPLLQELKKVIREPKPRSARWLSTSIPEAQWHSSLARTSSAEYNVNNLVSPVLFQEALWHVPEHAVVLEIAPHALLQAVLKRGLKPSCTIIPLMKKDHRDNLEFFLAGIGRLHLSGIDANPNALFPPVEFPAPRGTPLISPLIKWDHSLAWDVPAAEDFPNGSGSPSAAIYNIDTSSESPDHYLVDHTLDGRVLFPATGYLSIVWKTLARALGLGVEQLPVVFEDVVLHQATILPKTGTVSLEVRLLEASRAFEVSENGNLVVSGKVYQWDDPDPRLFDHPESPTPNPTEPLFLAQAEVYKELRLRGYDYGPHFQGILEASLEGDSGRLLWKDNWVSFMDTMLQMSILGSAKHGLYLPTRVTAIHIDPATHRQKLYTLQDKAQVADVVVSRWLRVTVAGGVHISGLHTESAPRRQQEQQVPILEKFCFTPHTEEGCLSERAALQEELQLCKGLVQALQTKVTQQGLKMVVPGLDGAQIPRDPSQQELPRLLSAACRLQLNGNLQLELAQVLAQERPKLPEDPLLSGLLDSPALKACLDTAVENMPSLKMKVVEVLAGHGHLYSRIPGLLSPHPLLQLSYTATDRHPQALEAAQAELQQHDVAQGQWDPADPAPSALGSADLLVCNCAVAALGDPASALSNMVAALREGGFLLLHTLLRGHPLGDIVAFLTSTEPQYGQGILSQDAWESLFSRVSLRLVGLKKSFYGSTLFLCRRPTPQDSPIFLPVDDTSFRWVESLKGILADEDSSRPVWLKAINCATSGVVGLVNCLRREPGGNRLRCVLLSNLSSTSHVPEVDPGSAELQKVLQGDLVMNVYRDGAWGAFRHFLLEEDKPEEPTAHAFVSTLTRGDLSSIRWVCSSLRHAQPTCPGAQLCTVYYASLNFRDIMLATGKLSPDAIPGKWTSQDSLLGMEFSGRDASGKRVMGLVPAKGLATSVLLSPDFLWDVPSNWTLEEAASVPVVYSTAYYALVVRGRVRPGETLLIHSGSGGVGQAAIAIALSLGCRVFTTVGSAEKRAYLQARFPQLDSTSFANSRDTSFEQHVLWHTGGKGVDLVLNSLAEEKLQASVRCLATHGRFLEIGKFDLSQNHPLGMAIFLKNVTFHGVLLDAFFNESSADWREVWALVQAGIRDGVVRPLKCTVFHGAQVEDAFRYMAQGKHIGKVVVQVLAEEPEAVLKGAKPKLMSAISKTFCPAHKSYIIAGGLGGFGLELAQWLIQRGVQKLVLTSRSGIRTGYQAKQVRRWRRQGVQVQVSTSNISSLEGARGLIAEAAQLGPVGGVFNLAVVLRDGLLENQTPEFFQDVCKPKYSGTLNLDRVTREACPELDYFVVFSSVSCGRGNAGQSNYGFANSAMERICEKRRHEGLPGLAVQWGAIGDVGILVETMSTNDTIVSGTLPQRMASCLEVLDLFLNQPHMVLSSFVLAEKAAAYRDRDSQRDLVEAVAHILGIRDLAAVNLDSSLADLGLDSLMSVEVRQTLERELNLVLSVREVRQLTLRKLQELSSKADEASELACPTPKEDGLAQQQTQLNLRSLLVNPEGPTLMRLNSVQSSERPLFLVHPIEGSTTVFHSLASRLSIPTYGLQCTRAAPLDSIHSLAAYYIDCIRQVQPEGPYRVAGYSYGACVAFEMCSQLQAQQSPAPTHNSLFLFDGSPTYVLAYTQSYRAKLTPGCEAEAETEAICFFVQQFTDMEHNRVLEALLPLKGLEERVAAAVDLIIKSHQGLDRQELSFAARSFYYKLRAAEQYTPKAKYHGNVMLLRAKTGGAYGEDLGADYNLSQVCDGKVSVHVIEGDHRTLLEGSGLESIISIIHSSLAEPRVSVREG

As for `CCc1cnc(C2=NC(C)(C(C)C)C(=O)N2)c(C(=O)O)c1` (configuration not stated), the result in experiment [1], in [2], in experiment [3], in [4] and in experiment [5] was inactive.
In the case of `CSc1nnc(C(C)(C)C)c(=O)n1N`, the molecule was classed as inactive in [6], in [7], in experiment [8], in [1], in experiment [2] and in experiment [3]. Also, the call in experiment [4] and in [5] was inactive.
One may read the AC50 as the midpoint of the concentration-response curve, whichever way the signal moves. For the molecule `C#CC(C)(C)NC(=O)c1cc(Cl)cc(Cl)c1`, the result in experiment [6], in [1], in [3], in [4] and in experiment [5] was inactive. For the same molecule, the AC50 in [7] is 7.45 µM (active); in experiment [8], 10.4 µM (active); in [2] it was 0.0239 µM (active).
On to `CCOC(=O)COc1cc(-c2nn(C)c(OC(F)F)c2Cl)c(F)cc1Cl`, for which the molecule was called inactive in experiment [6], in experiment [7], in experiment [8], in experiment [1], in experiment [2] and in [3]. Moreover, the result in experiment [4] and in [5] was inactive.
On to `CC(C1CC1)C(O)(Cn1cncn1)c1ccc(Cl)cc1` (configuration not stated), for which the half-maximal activity concentration (AC50) in [8] is 2.23 µM (active). The call in experiment [1], in experiment [2], in experiment [3], in [4] and in experiment [5] was inactive.
In the case of `CSc1nc(NC(C)C)nc(NC(C)C)n1`, the call in experiment [9], in experiment [8], in [1], in experiment [2], in experiment [3] and in [4] was inactive. For the same molecule, in experiment [5], the outcome was inactive. Also, the AC50 in [10] was 2.54 µM (active).
With `CCNc1nc(Cl)nc(NC(C)(C)C#N)n1`, the call in [6], in [7], in [8], in [1], in experiment [2] and in experiment [3] was inactive. Further, the result in [4] and in experiment [5] was inactive.
Regarding `CNC(=O)ON=C(SC)C(=O)N(C)C`, the molecule was classed as inactive in experiment [9], in experiment [10], in experiment [8], in experiment [1], in experiment [2] and in [3]. Moreover, the outcome in experiment [4] and in experiment [5] was inactive.
As to `CN(C)NC(=O)CCC(=O)O`, the call in experiment [8], in experiment [1], in [2], in experiment [3], in [4] and in experiment [5] was inactive.
For the molecule `CC(COc1ccc(Oc2ccccc2)cc1)Oc1ccccn1` (configuration not stated), the result in [8], in [1], in experiment [3], in experiment [4] and in experiment [5] was inactive. Moreover, the AC50 in experiment [2] is 30.5 µM (active).
`COP(=O)(NC(C)=O)SC` (configuration not stated): the molecule was called inactive in [6], in experiment [7], in experiment [8], in [1], in [2] and in experiment [4]. Moreover, the call in [5] was inactive.
In the case of `CCOP(=S)(OCC)Oc1cc(C)nc(C(C)C)n1`, the AC50 in experiment [6] is 50 µM (active); in experiment [8] it was 26 µM (active). Besides, the outcome in experiment [7], in experiment [1], in [2], in [4] and in experiment [5] was inactive.
For the molecule `CC1(C(=O)Nc2ccc(O)c(Cl)c2Cl)CCCCC1`, the AC50 in experiment [8] was 7.63 µM (active). The molecule was called inactive in experiment [1], in experiment [3], in [4] and in experiment [5].
Turning to `CCCCN(CC)c1c([N+](=O)[O-])cc(C(F)(F)F)cc1[N+](=O)[O-]`, the outcome in experiment [6], in [7], in experiment [8], in experiment [1], in experiment [2] and in experiment [3] was inactive. Also, the result in experiment [4] and in experiment [5] was inactive.
Take `CN(C)C(=O)Nc1cccc(C(F)(F)F)c1`: the result in [8], in experiment [1], in experiment [2], in [3], in experiment [4] and in [5] was inactive.
On to `CNC(=O)Oc1cccc2c1OC(C)(C)O2`, for which the molecule was called inactive in [6], in [7], in experiment [1], in [2], in experiment [4] and in [5]. For the same molecule, the AC50 in [8] is 4.74 µM (active).
Turning to `CCCSP(=O)(OCC)Oc1ccc(Br)cc1Cl` (configuration not stated), the outcome in experiment [8], in [1], in [2], in experiment [3], in experiment [4] and in experiment [5] was inactive.
